From PubChem BioAssay
The list is not random: actives were taken first. Their share in the collection is about 9.9%.
SW480 rereplic = inducers of DNA re-replication in SW480 colon cancer cells; 1.8% of 340,000 active; AID 624297; Potency, µM (titrated, usually from 46.1 µM), without a hit: at the highest dose re-replication activation, most hits filed as activators; SW480 DNA re-replication, Hoechst DNA content imaging, 48 h; also: potency is read from the fitted curve at half-maximal effect; % of control where 0% means no effect; nearly all actives have a fitted effect of over 55% in size
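Per well, 250 cells were exposed to pinned compound for 48 hr. Nuclear DNA was visualised with Hoechst (40 min, 37 C) and total object intensity recorded by fluorescence scanning.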
KB-3-1 cytotox = kills parental KB-3-1 adenocarcinoma cells; Potency, µM (doses to about 46.1 µM), usual class: cytotoxic; 1.4% of 400,000 active; KB-3-1 viability, CellTiter-Glo ATP luminescence, 72 h; also: potency is read from the fitted curve at half-maximal effect; % is scaled to controls: 0 for no effect and ±100 for the full control effect; nearly all actives have a fitted effect of over 60% in size
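Here the drug-naive KB-3-1 line serves as comparator for MDR sub-line selectivity; cells received compound titrations, 72 h at 37 °C, then CellTiter-Glo readout.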
IL-1B inflam inh = blocks inflammasome-driven IL-1 beta release; THP-1 LPS/ATP IL-1B secretion, AlphaLISA, 16 h; stronger effect = lower value; activity change, % at 57.5 µM; 4.7% of 360,000 active; in the data active = activity change below about -50%; inconclusive = mostly about -30% to -49%; also: % is scaled to controls: 0 for no effect and ±100 for the full control effect
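Secreted IL-1B measured by AlphaLISA bead assay after 16 h compound exposure of THP-1 cells; compounds (final up to 57.5 uM) added 1 h before LPS (250 ng/mL) and ATP (1.25 mM) stimulation; lower signal means less secretion.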
MCF10A rereplic = induces DNA re-replication in MCF 10a normal breast cells; MCF 10A DNA re-replication, Hoechst nuclear intensity, 48 h; Potency, µM (titrated, usually from 46.1 µM), without a hit: at the highest dose activity, positive = re-replication, usual class: activators; 2.9% of 350,000 active; also: potency is read from the fitted curve at half-maximal effect; % of control where 0% means no effect; nearly all actives have a fitted effect of over 50% in size
KB-V1 cytotox = kills drug-selected multidrug resistant KB-V1 cells. Potency, µM (top dose mostly 46.1 µM), actives largely listed as cytotoxic. KB-V1 MDR cells viability, CellTiter-Glo, 72 h. AID 1347076. 3.4% of 400,000 active; also: potency is read from the fitted curve at half-maximal effect; % is scaled to controls: 0 for no effect and ±100 for the full control effect; nearly all actives have a fitted effect of over 60% in size
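qHTS viability screen in drug-selected KB-V1 MDR cells: 72 h compound treatment at 37 degrees C, ATP luminescence end point.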
An asterisk follows results filed as active; i = inactive; ? = inconclusive; · = not tested or not shown; [ ] = remark or other dose. Unless noted, calls follow the shape of the dose curve; as a rule, active = well fitted curve in the direction sought with a large enough effect; inconclusive = small, poorly fitted or top-dose-only effect, or another doubt; inactive = no such curve, though single readings can be large; an effect the other way counts as inactive or inconclusive.

SMILES	SW480 rereplic	KB-3-1 cytotox	IL-1B inflam inh	MCF10A rereplic	KB-V1 cytotox
Cc1csc2nc(COc3ccccc3NC(=O)c3ccco3)cc(=O)n12	·	i	·	·	i
c1ccc(-n2nnnc2-c2cnc(-c3ccncc3)nc2-c2cccs2)cc1	-8.7%	i	-7.6	-0.9%	?
O=S(OCCN1CCCC1)C(c1ccccc1)c1ccccc1 (centres undefined)	-9.2%	i	-90.3*	?	?
CC(=O)Nc1ccc(S(=O)(=O)N2CCC(C(=O)c3ccc(Cl)cc3)CC2)cc1	-5.5%	i	-51.3*	?	i
CC(C)(C)NC(=O)CSc1nnc(-c2ccccc2)c(-c2ccccc2)n1	-37.2%	i	-84.5*	-0.5%	i
O=c1c(C(c2ccc(Br)cc2)c2c(O)nc3n(c2=O)CCS3)c(O)nc2n1CCS2	0.7%	i	-68.6*	0.7%	i
CC(=O)n1ccnc1	11.3%	i	12.4	8.2%	i
Clc1ss/c(=N\c2ccccn2)c1Cl	-5.4%	i	-90.9*	2.6%	i
Cc1ccc(Cl)c(OCC(=O)Nc2cc(S(=O)(=O)N3CCOCC3)ccc2N2CCCC2)c1	15.1%	i	-58.6*	8.6%	i
COc1ccc(CNC(=O)CN2CCN(C(c3ccccc3)c3ccccc3)CC2)cc1	?	i	-64.3*	?	i
COc1ccc(CCCNC(=O)C2Cc3c(-c4ccc(NC(C)=O)cc4)ccnc3O2)cc1 (centres undefined)	·	?	-19.1	·	i
COc1ccc(C(=O)Nc2ccccc2C(=O)NCc2ccco2)cc1OC	-6.5%	i	-2.2	?	?
COc1cc(/C=N/Nc2nc3ccccc3[nH]c2=O)ccc1O	?	i	5.1	0.3%	i
CCn1cc(C(=O)N[C@@H](C)C(=O)NCCCn2ccnc2)c(=O)c2cc3c(cc21)OCO3	?	i	-1.9	-0.4%	?
O=S(=O)(O)Sc1ccccc1	·	i	-98.6*	·	i
CCN(CC)c1ccc(C(=C2C=CC(=[N+](CC)CC)C=C2)c2ccc(S(=O)(=O)O)cc2S(=O)(=O)[O-])cc1	-4.3%	11.6µM*	-94.5*	-3.6%	?
Cc1ccc(C(=O)N2CCN(c3ccccc3Cl)CC2)cc1[N+](=O)[O-]	-746.5%[1.84 µM]	i	-9.8	-11.2%	i
Cc1c(C(=O)NCc2ccc(Cl)c(Cl)c2)sc(=O)n1Cc1ccc(S(=O)(=O)N(C)C)cc1	·	8.2µM*	-24.3	·	?
O=c1c2ccccc2nnn1-c1ccc(Br)cc1	-9.1%	i	20.8	-1.8%	i
C[C@H]1C(c2ccc(F)cc2)=NN(c2ccccc2)[C@@H]1CO	5.17µM*	i	0.0	10.3µM*	i
CC(C(=O)Nc1cccnc1)N1C(=O)c2ccccc2C1=O (centres undefined)	0.6%	i	29.7	-1.9%	i
CCN(CC)CCC12CC(C)OC1=Nc1ccccc1NC2=O (centres undefined)	·	i	36.8	·	i
CCOC(=O)c1ccc(S(=O)(=O)N2CCN(C)CC2)cc1	-22.0%	i	14.7	5.17µM*	i
CCOC(=O)c1ccc(-c2ccc(/C=N/NC(=O)Cc3nnc(N)s3)o2)cc1	-1.5%	i	8.8	1.5%	i
C/C(=N\O)C(C)(C)Nc1ccccc1F	3.3%	i	0.4	1.9%	i
SMILES	SW480 rereplic	KB-3-1 cytotox	IL-1B inflam inh	MCF10A rereplic	KB-V1 cytotox
C=CCn1c(SCC(=O)N2CCN(c3ccccc3)CC2)nc2c([nH]c3ccccc32)c1=O	?	i	4.4	0.2%	i
COc1cc(-c2nnc(SCC(=O)Oc3ccccc3Cl)o2)cc(OC)c1OC	·	i	·	·	i
O=C(/C=C/c1ccc2c(c1)OCO2)c1ccc[nH]1	3.0%	i	-94.7*	-1.9%	i
CC1(C)CCCN(C(=O)c2ccc3c(c2NCCO)C(=O)c2ccccc2C3=O)C1	-2.5%	i	-64.7*	?	i
O=S(=O)(Nc1cccc(-n2cnnn2)c1)c1ccccc1C(F)(F)F	2.6%	i	0.8	7.6%	i
CC(=O)Nc1ccc(C2=NN(c3ccccc3)C(c3cccs3)C2)cc1 (centres undefined)	11.6µM*	i	14.4	?	i
COc1cc2c(cc1OC)C(c1ccc(Br)cc1)NCC2 (centres undefined)	-4.2%	?	-52.0*	9.1%	?
CC(=O)N1CCN(c2ccc(NC(=O)c3ccc(C)cc3)cc2)CC1	-4.5%	i	15.6	3.4%	18.4µM*
O=C1CN(C(=O)COC(=O)CCC(=O)c2ccc(F)cc2)c2ccccc2N1	-1.3%	i	24.8	2.6%	i
O=C1NC[C@H](Cc2ccccc2)N(C[C@@H]2CCCN2C[C@H](Cc2ccc(O)cc2)N2C[C@H](Cc3ccc(O)cc3)N(CCc3ccccc3)C(=O)C2=O)C1=O	·	i	-19.6	·	i
Cc1cc(NCCCN(C)C)n2nc(-c3cccs3)cc2n1	-6.1%	i	-109.5*	1.2%	i
Cc1ccc(CCNC(=O)c2ccc3c(c2)N(Cc2ccc(F)cc2)CCS3)cc1	·	i	·	·	i
O=C(CSc1ccc2c(c1)OCCO2)Nc1ccc2c(c1)OCO2	-9.3%	i	-4.6	-1.5%	i
Cc1ccccc1-n1c(C)nnc1SCC(=O)N1CCc2ccccc2C1	0.5%	i	0.9	?	6.51µM*
Cc1ccc(S(=O)(=O)c2cn(Cc3ccccc3)c3cc(N4CCCC4)c(F)cc3c2=O)cc1	·	i	·	·	i
CC(C)CC1C(=O)N(Cc2cn(CCC3OCCCO3)nn2)CCS(=O)(=O)N1Cc1ccc(-c2ccc(Cl)nc2)cc1 (centres undefined)	·	?	58.1	·	?
CCOc1ccc(C(=O)Nc2ccc(-c3nn[nH]n3)cc2)cc1[N+](=O)[O-]	·	i	·	·	?
COc1cc(-c2coc3c(C(=O)NCc4ccc(N(C)C)cc4)cccc23)ccc1O	·	i	-53.1*	·	i
Cc1nc(=S)c2ccccc2[nH]1	-6.0%	i	27.5	-1.3%	i
O=C(COc1ccc(C(=O)c2ccccc2)cc1)NC1CCCCCC1	-36.3%	?	-0.2	-56.3%	10.3µM*
CCNC(=S)N(Cc1ccccc1)Cc1nc2ccccc2c(=O)[nH]1	-38.4%	i	8.7	-0.6%	20.6µM*
CCN(CC)CCn1c(=N)n(CC(=O)c2ccc(C)cc2)c2ccccc21	-5.2%	?	-58.5*	?	i
CCOc1ccc(NC(=O)CSc2nc(-c3cccc(Cl)c3)nc3c2Cc2c(CO)cnc(C)c2O3)cc1	·	i	·	·	i
